# Unmarked numbers belong to inactive results. Inconclusive results are not listed. A call without a number means that no potency is given here. Calls of active or inactive are those of the source. Unless noted, calls come from the whole dose curve.
# What was measured:
# [1] = Nuclear factor erythroid 2-related factor 2/antioxidant responsive element (Nrf2/ARE) small molecule agonists: qHTS cell viability counter screen in human keratinocytes (AID 1919968; active = well fitted curve in the direction sought with a large enough effect in the repeat runs; an effect the other way counts as inactive or inconclusive; note: nearly all actives have a fitted effect of over 55% in size; note: potency is the fitted concentration of half-maximal effect)
# Procedure, shortened: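 KeratinoSens cells (HaCaT keratinocytes stably carrying an ARE-luciferase reporter) were seeded at 1,500 cells/well and rested 5 h at 37 C/5% CO2. They were then exposed to compounds in DMSO for 23 h. Viability was read by CellTiter-Fluor fluorescence after 1 h.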
# [2] = Nuclear factor erythroid 2-related factor 2/antioxidant responsive element (Nrf2/ARE) small molecule agonists: luciferase reporter gene qHTS assay in human keratinocytes (AID 1919969); note: nearly all actives have a fitted effect of over 35% in size; note: potency is the fitted concentration of half-maximal effect
# [3] = molecular target: Gonadotropin-releasing hormone receptor (Homo sapiens) (UniProt P30968); experiment: Human gonadotropin-releasing hormone receptor (GnRHR) small molecule agonists, calcium flux assay in GnRHR-HEK293 cells (AID 1920063); note: nearly all actives have a fitted effect of over 35% in size
# Procedure, shortened: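 HEK293 cells stably expressing human GnRHR were plated 18 h at 37 °C, loaded with calcium dye 1 h at 37 °C, then given compound in agonist mode; fluorescence (Ex/Em 480/540) read kinetically for 3 min at 1 s intervals.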
# [4] = molecular target: KiSS-1 receptor (Homo sapiens) (UniProt Q969F8); experiment: Human kisspeptin (KISS1R) small molecule agonists, calcium flux assay in KISS1R-HEK293 cells (AID 1920064; active = well fitted curve in the direction sought with a large enough effect in the repeat runs; an effect the other way counts as inactive or inconclusive)
# Procedure, shortened: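 HEK293 cells stably expressing human KISS1R were plated 18 h at 37 °C, loaded with calcium dye for 1 h at 37 °C, then given compound by pin tool. Fluorescence (Ex/Em 480/540) was read kinetically for 3 min.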
# [5] = G protein-coupled receptor (GPCR) small molecule agonists, calcium flux assay: HEK293 wild type cell line counter screen (AID 1920065)
# Procedure, shortened: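 Cells were plated and cultured 18 h at 37 C/5% CO2, then loaded with calcium dye for 1 h at 37 C. Compounds in DMSO were pin-transferred in agonist mode, and fluorescence (Ex/Em 480/540) was read kinetically for 3 min at 1 s intervals.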
# [6] = p53 small molecule agonists, cell-based qHTS assay with human liver microsomes: qHTS cell viability counter screen (AID 1963579); note: nearly all actives have a fitted effect of over 45% in size; note: potency is the fitted concentration of half-maximal effect
# Procedure, shortened: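 Cells carrying the p53 response-element beta-lactamase reporter are treated for 16 h at 37 C with test compounds in the presence of human liver microsomes and NADPH (both 0.5 mg/mL final); ATP-based CellTiter-Glo luminescence then reports viability.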
# [7] = p53 small molecule agonists, cell-based qHTS assay: qHTS cell viability counter screen (AID 1963581); note: nearly all actives have a fitted effect of over 45% in size; note: potency is the fitted concentration of half-maximal effect
# Procedure, shortened: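 p53RE-bla HCT-116 cells were exposed to compounds for 16 h at 37 C; after the beta-lactamase FRET read in the same wells, CellTiter-Glo was added and luminescence (intracellular ATP) read after 30 min at room temperature.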
# [8] = p53 small molecule agonists, cell-based qHTS assay (AID 1963582; active = well fitted activation curve with a large enough effect in the signal ratio in the repeat runs, not every such curve was filed as active; the % refers to the signal ratio; note: potency is the fitted concentration of half-maximal effect)
# Procedure, shortened: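 p53RE-bla beta-lactamase reporter cells rested 5 h at 37 C/5% CO2, then received compounds in DMSO by pin transfer and were incubated 16 h at 37 C. LiveBLAzer B/G FRET substrate was loaded for 2 h at room temperature before fluorescence reading.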
# [9] = molecular target: 5-hydroxytryptamine receptor 2A (Homo sapiens) (UniProt P28223); experiment: 5-hydroxytryptamine receptor 2A (HTR2A) small molecule antagonists, cell-based qHTS assay (AID 1963586); note: nearly all actives have a fitted effect of over 45% in size; note: potency is the fitted concentration of half-maximal effect
# Procedure, shortened: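 Antagonist-mode intracellular calcium assay: DOI (4 nM) added after 5 min compound pre-incubation at room temperature to dye-loaded HTR2A-CHO cells. Fluorescence followed for 3 min, sampled every second.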
# [10] = molecular target: 5-hydroxytryptamine receptor 2A (Homo sapiens) (UniProt P28223); experiment: 5-hydroxytryptamine receptor 2A (HTR2A) small molecule agonists, cell-based qHTS assay (AID 1963587); note: nearly all actives have a fitted effect of over 30% in size; note: potency is the fitted concentration of half-maximal effect
# Procedure, shortened: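 Kinetic calcium-flux fluorescence (2 min, 1 sec intervals) after compound addition in agonist mode. HTR2A-CHO cells were cultured 18 h, then dye-loaded 1 h at 37 C.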
# [11] = molecular target: Muscarinic acetylcholine receptor M1 (Homo sapiens) (UniProt P11229); experiment: Cholinergic receptor muscarinic 1 (CHRM1) small molecule antagonists, cell-based qHTS assay (AID 1963588); note: nearly all actives have a fitted effect of over 40% in size
# Procedure, shortened: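 CHRM1-CHO calcium-flux assay, antagonist mode. Cells were seeded 18 h, dye-loaded 1 h at 37 C and given compound for 5 min at RT, then acetylcholine was added at 50nM. FDSS fluorescence was read 3 min; 15 concentrations, three runs.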
# [12] = molecular target: Muscarinic acetylcholine receptor M1 (Homo sapiens) (UniProt P11229); experiment: Cholinergic receptor muscarinic 1 (CHRM1) small molecule agonists, cell-based qHTS assay (AID 1963589); note: nearly all actives have a fitted effect of over 35% in size
# Procedure, shortened: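 CHO cells stably expressing human CHRM1, seeded 18 h at 37 C/5% CO2, dye-loaded 1 h at 37 C, then given compound in agonist mode; intracellular calcium fluorescence read kinetically at 1 s intervals. Fifteen concentrations, three independent runs.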
# [13] = cAMP Responsive Elements (CRE) small molecule agonists, cell-based qHTS assay (AID 1963590)
# Procedure, shortened: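 CRE-bla HEK 293T cells in DMEM with 10% dialyzed FBS, NEAA, pyruvate and 25 mM HEPES were plated 18 h at 37 C/5% CO2, then exposed to compounds in DMSO for 3 h before LiveBLAzer B/G FRET substrate addition.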
# [14] = cAMP Responsive Elements (CRE) small molecule antagonists, cell-based qHTS assay (AID 1963591; active = well fitted inhibition curve with a large enough effect in the signal ratio in the repeat runs, not every such curve was filed as active; the % refers to the signal ratio)
# Procedure, shortened: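 CRE-bla HEK293T cells were plated 18 h at 37 °C/5% CO2, pinned with compound in DMSO, then stimulated with NKH477 at 0.25 uM final for 3 h. LiveBLAzer B/G FRET substrate was added and plates incubated 2 h at room temperature.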
# [15] = molecular target: Beta-2 adrenergic receptor (Homo sapiens) (UniProt P07550); experiment: Adrenergic beta2 receptor (ADRB2) small molecule antagonists, cell-based qHTS assay (AID 1963592); note: series mostly up to about 92 µM; nearly all actives have a fitted effect of over 50% in size
# Procedure, shortened: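 Cells (CHO, stable ADRB2 overexpression) incubated 18-20hr at 37C; compounds added from DMSO; agonist mix (1nM isoproterenol, 100uM IBMX, 25uM Ro-20-1724) added; 0.5hr RT; d2-cAMP and anti-cAMP-cryptate added; 1hr RT; 665/615 nm read.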
# [16] = molecular target: Beta-2 adrenergic receptor (Homo sapiens) (UniProt P07550); experiment: Adrenergic beta2 receptor (ADRB2) small molecule agonists, cell-based qHTS assay (AID 1963593);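 note: CHO cells stably overexpressing human ADRB2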
# Procedure, shortened: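 CHO cells stably over-expressing ADRB2 were plated overnight at 37C, then dosed with compounds plus a stimulation mix containing 100uM IBMX and 25uM Ro-20-1724 for 0.5hr at room temperature. cAMP was measured by HTRF competition, 1hr.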
# [17] = molecular target: D(2) dopamine receptor (Homo sapiens) (UniProt P14416); experiment: Dopamine D2 receptor (DRD2) small molecule agonists, cell-based qHTS assay (AID 1963594); note: nearly all actives have a fitted effect of over 35% in size
# Procedure, shortened: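 cAMP accumulation in DRD2-HEK293 cells measured by HTRF after 1 h detection; compounds added 10 min before NKH477 (200nM […]) forskolin-analogue stimulation, 30 min at room temperature, with Ro20-1724 present at 0.1 mM final.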
# [18] = molecular target: D(2) dopamine receptor (Homo sapiens) (UniProt P14416); experiment: Dopamine D2 receptor (DRD2) small molecule antagonists, cell-based qHTS assay (AID 1963595; active = well fitted inhibition curve with a large enough effect in the signal ratio in the repeat runs, with a control signal flat; the % refers to the signal ratio)
# Procedure, shortened: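 HTRF cAMP read-out at 665 and 620 nm emission (340 nm excitation). Antagonist mode: compounds were tested against 12 nM quinpirole in DRD2-HEK293 cells, with 200 nM NKH477 raising cAMP and 0.1 mM Ro20-1724 blocking its breakdown.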
# [19] = p53 small molecule agonists, cell-based qHTS assay with rat liver microsomes (AID 1963578)
# Procedure, shortened: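 Read-out is beta-lactamase reporter fluorescence (LiveBLAzer, 2 h, room temperature, dark) in p53RE-bla cells treated 16 h at 37 C with compound, rat liver microsomes and NADPH, both 0.5 mg/mL final.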
# [20] = p53 small molecule agonists, cell-based qHTS assay with rat liver microsomes: qHTS cell viability counter screen (AID 1963580); note: nearly all actives have a fitted effect of over 45% in size
# Procedure, shortened: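 HCT-116 p53RE-bla, 4,000 cells/well, 5 h pre-incubation; cpd + rat liver microsomes 0.5 mg/mL + NADPH 0.5 mg/mL (final); 16 h, 37 C; CellTiter-Glo, 30 min RT; luminescence.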
# Sequence of Muscarinic acetylcholine receptor M1 (Homo sapiens) (P11229 whole entry, looked up): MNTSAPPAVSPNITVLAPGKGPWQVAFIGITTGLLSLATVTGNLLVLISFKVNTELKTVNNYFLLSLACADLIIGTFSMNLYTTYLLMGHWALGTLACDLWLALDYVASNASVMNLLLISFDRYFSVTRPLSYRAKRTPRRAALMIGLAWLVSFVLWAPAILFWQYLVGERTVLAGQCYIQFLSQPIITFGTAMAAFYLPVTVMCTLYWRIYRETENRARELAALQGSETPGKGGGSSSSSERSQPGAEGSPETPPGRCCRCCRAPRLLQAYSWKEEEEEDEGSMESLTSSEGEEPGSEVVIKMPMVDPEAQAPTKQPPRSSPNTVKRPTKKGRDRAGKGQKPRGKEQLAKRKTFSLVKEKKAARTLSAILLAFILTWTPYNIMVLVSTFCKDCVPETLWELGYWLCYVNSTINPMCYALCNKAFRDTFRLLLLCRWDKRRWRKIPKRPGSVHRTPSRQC
# Sequence of 5-hydroxytryptamine receptor 2A (Homo sapiens) (P28223 whole entry, looked up): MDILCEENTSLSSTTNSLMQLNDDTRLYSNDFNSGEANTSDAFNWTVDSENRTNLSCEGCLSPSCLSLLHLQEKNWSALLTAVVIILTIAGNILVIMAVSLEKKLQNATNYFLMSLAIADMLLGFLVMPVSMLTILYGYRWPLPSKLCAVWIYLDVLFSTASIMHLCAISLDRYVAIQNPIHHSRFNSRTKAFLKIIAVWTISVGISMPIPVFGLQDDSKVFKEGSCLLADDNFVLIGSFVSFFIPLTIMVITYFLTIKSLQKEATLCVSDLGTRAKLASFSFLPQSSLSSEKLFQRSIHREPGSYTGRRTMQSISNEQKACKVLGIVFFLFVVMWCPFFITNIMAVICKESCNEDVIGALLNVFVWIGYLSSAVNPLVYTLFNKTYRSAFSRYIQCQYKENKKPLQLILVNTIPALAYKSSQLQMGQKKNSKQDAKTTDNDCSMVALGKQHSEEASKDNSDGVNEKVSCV
# Sequence of Gonadotropin-releasing hormone receptor (Homo sapiens) (P30968 whole entry, looked up): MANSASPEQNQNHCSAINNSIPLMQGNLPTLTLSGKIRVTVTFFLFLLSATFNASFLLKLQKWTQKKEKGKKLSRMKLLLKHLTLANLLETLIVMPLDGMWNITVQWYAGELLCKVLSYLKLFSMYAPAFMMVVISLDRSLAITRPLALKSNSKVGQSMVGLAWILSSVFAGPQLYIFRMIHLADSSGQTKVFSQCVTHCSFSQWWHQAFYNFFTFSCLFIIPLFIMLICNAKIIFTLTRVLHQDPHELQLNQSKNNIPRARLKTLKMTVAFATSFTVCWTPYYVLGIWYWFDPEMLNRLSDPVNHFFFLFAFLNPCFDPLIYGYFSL
# Sequence of Beta-2 adrenergic receptor (Homo sapiens) (P07550 whole entry, looked up): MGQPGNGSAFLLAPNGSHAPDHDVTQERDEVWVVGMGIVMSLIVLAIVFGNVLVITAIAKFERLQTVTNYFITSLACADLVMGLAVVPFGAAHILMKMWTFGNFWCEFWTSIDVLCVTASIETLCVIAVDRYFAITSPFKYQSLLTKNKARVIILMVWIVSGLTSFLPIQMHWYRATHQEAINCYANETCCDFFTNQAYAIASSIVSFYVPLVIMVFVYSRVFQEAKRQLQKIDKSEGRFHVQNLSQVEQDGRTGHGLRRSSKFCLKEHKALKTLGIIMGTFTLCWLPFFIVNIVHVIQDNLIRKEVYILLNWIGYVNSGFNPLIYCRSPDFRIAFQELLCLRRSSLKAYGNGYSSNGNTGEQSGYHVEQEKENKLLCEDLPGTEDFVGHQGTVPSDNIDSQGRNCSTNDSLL
# Sequence of D(2) dopamine receptor (Homo sapiens) (P14416 whole entry, looked up): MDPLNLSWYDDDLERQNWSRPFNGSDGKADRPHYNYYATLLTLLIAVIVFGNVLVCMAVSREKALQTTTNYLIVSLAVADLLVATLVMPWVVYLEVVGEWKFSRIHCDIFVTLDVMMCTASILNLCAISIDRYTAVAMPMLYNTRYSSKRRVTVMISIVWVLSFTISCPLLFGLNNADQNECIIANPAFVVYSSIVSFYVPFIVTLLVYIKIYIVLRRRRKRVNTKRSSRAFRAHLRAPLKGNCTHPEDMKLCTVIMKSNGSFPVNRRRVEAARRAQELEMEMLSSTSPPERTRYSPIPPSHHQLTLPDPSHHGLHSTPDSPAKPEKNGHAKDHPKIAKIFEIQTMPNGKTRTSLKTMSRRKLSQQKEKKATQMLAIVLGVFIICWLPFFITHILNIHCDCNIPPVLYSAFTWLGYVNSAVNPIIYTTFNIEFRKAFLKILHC
# Sequence of KiSS-1 receptor (Homo sapiens) (Q969F8 whole entry, looked up): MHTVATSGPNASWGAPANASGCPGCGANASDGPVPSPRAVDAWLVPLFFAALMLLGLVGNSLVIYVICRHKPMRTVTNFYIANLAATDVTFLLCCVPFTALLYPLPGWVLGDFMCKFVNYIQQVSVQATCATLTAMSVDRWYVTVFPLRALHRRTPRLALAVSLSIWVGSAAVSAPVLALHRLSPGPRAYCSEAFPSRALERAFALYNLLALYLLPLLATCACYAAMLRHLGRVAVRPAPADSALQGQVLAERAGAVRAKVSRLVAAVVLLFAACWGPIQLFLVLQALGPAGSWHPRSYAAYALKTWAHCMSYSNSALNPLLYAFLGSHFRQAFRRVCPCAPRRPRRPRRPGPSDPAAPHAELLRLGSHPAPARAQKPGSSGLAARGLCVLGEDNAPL
Compound,Potency [1],Potency [2],Potency [3],Potency [4],Potency [5],Potency [6],Potency [7],Potency [8],Potency [9],Potency [10],Potency [11],Potency [12],Potency [13],Potency [14],Potency [15],Potency [16],Potency [17],Potency [18],Potency [19],Potency [20]
c1csc(SSc2cccs2)c1,15.4 µM (active),6.11 µM (active),inactive,inactive,inactive,inactive,inactive,inactive,inactive,inactive,inactive,inactive,inactive,inactive,inactive,inactive,inactive,inactive,,
CC(=O)OC(OC(C)=O)c1ccc([N+](=O)[O-])o1,62.2 µM (active),24.8 µM (active),inactive,inactive,inactive,,,,,inactive,inactive,inactive,,,,,inactive,inactive,inactive,
C=CC(=O)OCC(C)OCC(C)OCC(C)OC(=O)C=C (stereo not drawn),61.1 µM (active),24.3 µM (active),inactive,inactive,inactive,,inactive,,inactive,inactive,inactive,inactive,,,inactive,,,inactive,inactive,
CCOCN(C(=O)CS(=O)(=O)O)c1c(C)cccc1CC,inactive,inactive,inactive,inactive,inactive,inactive,inactive,inactive,,,,inactive,inactive,inactive,inactive,inactive,inactive,inactive,,
CCCCCCNC(=O)n1cc(F)c(=O)[nH]c1=O,inactive,inactive,inactive,inactive,inactive,inactive,,5 µM (active),,,,,inactive,,inactive,inactive,inactive,inactive,,inactive
O=C(O)Cc1cc(I)c(Oc2cc(I)c(O)c(I)c2)c(I)c1,inactive,30 µM (active),inactive,inactive,inactive,17.9 µM (active),22.5 µM (active),,,,inactive,inactive,,,inactive,,inactive,inactive,,inactive
CC1=CCCC(C)(C)C12CCC(C)O2 (stereo not drawn),inactive,inactive,inactive,inactive,inactive,,inactive,inactive,,inactive,inactive,inactive,,inactive,,,inactive,,,inactive
CC(S)C(C)S (stereo not drawn),inactive,inactive,inactive,inactive,inactive,inactive,inactive,inactive,inactive,inactive,inactive,inactive,inactive,inactive,inactive,inactive,inactive,inactive,inactive,inactive
CC(CN=Cc1ccccc1O)N=Cc1ccccc1O (stereo not drawn),inactive,inactive,inactive,inactive,inactive,inactive,inactive,inactive,inactive,,inactive,inactive,inactive,inactive,inactive,inactive,inactive,inactive,,inactive
O=C1c2ccccc2-c2ccccc21,inactive,inactive,inactive,inactive,inactive,inactive,inactive,inactive,inactive,inactive,inactive,inactive,inactive,inactive,inactive,,inactive,inactive,,inactive
C=C(C)C1CCC(C)(O)CC1 (stereo not drawn),inactive,inactive,inactive,inactive,inactive,inactive,inactive,inactive,inactive,inactive,,inactive,inactive,inactive,inactive,inactive,inactive,,inactive,inactive
CCC[C@@H]1C[C@@H](C(=O)N[C@@H]([C@H]2O[C@H](SC)[C@H](O)[C@@H](O)[C@H]2O)[C@@H](C)O)N(C)C1,inactive,inactive,inactive,inactive,inactive,inactive,inactive,inactive,,,,,inactive,inactive,inactive,inactive,inactive,inactive,inactive,inactive
CCCC(C)CC (stereo not drawn),inactive,inactive,inactive,inactive,inactive,inactive,inactive,inactive,,inactive,inactive,inactive,inactive,inactive,inactive,,inactive,inactive,inactive,inactive
CC(C)N(C)C,inactive,inactive,inactive,inactive,inactive,inactive,inactive,inactive,,inactive,inactive,inactive,inactive,inactive,inactive,,inactive,inactive,inactive,inactive
CCCC(CCC)(C(=O)OCC)C(=O)OCC,inactive,inactive,inactive,inactive,inactive,inactive,inactive,inactive,3.26 µM (active),1.69 µM (active),inactive,inactive,,inactive,inactive,,,,inactive,inactive

# — PubChem BioAssay (Tox21)
